Lassa entry inh: inhibitors of Lassa virus binding or cell entry; actives 1.2% (n = 300,000); Lassa virus pseudotype entry inhibition, cell reporter; AID 540256; Potency, µM (titrated, usually from 37.9 µM), for the others: at the highest dose activity change, negative = inhibition, most hits filed as inhibitors; calls by dose curve; tested in HEK293 cells; also: potency is read from the fitted curve at half-maximal effect; % is scaled to controls: 0 for no effect and ±100 for the full control effect; nearly all actives have a fitted effect of over 50% in size
FMDV inh: foot and mouth disease virus antiviral activity | FMDV antiviral cell-based qHTS | Potency, µM (titrated, usually from 57.9 µM), for the others: top-dose activity change, negative = inhibition, hits mostly inhibitors | actives 1.2% (n = 410,000); calls by dose curve; tested in HEK293T cells; also: read-out not given here; potency is read from the fitted curve at half-maximal effect; % is scaled to controls: 0 for no effect and ±100 for the full control effect; nearly all actives have a fitted effect of over 45% in size
HCV inh: inhibitors of hepatitis C virus infection. Huh7.5.1 HCVcc-Cre infection, luciferase reporter, 44 h. Potency, µM (titrated, usually from 41.8 µM), inactives show at the highest dose activity change, negative = inhibition, actives largely listed as inhibitors. actives 3.4% (n = 340,000). AID 651820; active = well fitted inhibition curve with a large enough effect; inconclusive = small, poorly fitted or top-dose-only effect, or another doubt; inactive = no such curve, though single readings can be large or run the other way; also: potency is read from the fitted curve at half-maximal effect; % is scaled to controls: 0 for no effect and ±100 for the full control effect
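Luciferase read-out (15 sec integration) after a 15 min room-temperature substrate step quantifies HCVcc-Cre infection. Cells, 1,000 per well, had compound added 4 h post-plating, then virus at ~0.5 moi, and were cultured 44 h.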
HCMV inh: inhibitors of human cytomegalovirus. HFF cells, HCMV-luciferase reporter, 72 h; active compounds read low. actives 4.5% (n = 410,000). activity change, negative = inhibition, % at 57.5 µM; in the data active = activity change below about -60%; inconclusive = no clear call, values can overlap the other calls; inactive = above about -39%; also: % is scaled to controls: 0 for no effect and ±100 for the full control effect
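Luciferase read-out from HCMV-luciferase-infected HFFs (MOI 1 PFU/cell) 72 h post infection at 37C; compounds added after 16 h cell attachment; activity normalized between buffer-only basal and Salinomycin (10uM) inhibitor controls.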
MARV entry inh: Marburg virus entry inhibition. Marburg virus pseudotyped entry inhibition, cell reporter. Potency, µM (doses to about 37.8 µM), inactives show at the top dose activity change, negative = inhibition, actives largely listed as inhibitors. actives 1.8% (n = 300,000); calls by dose curve; tested in HEK293 cells; also: potency is read from the fitted curve at half-maximal effect; % is scaled to controls: 0 for no effect and ±100 for the full control effect
SARS PLP yeast: blocks SARS-CoV papain-like protease in a yeast assay; actives 0.19% (n = 330,000); Potency, µM (doses to about 32.9 µM), inactives show top-dose activity, positive = growth rescue, usual class: activators; S. cerevisiae expressing SARS-CoV PLpro, growth rescue; calls by dose curve; also: potency is read from the fitted curve at half-maximal effect; 0% is about no effect; nearly all actives have a fitted effect of over 55% in size
* = called active by the depositor; ! = a repeat was not active; [ ] = another dose, or the depositor's remark. An excerpt weighted towards active compounds, which were near 8% of everything screened.

For Cc1ccc(/C=N/Nc2ccnc3cc(Cl)ccc23)c(C)c1 the results were Lassa entry inh inconclusive, FMDV inh 40µM*, HCV inh 10µM*, HCMV inh -76*, MARV entry inh inconclusive and SARS PLP yeast -57%.
For CC(C)(C)NC(=S)NNC(=O)[C@H]1C[C@@H]1c1ccccc1 the results were Lassa entry inh 0.89µM*, FMDV inh 66%, HCV inh 23%, HCMV inh 4, MARV entry inh 18%[46.1 µM] and SARS PLP yeast -2%.
`C=C1C(=O)O[C@@H]2C[C@@H](C)[C@@H]3C=CC(=O)[C@@]3(C)[C@@H](OC(C)=O)[C@H]12` gave FMDV inh 3.2µM*, HCV inh 2.8µM*, HCMV inh -99* and SARS PLP yeast 1%.
For COc1ccc(-c2nnc(Nc3nc4c(OC)cccc4s3)o2)c(OC)c1 the results were Lassa entry inh inconclusive, HCV inh 6.3µM*, MARV entry inh inconclusive and SARS PLP yeast 5%.
Screening Cc1ccc2[nH]c3c(c2c1)CCC3=O returned Lassa entry inh -14%, HCV inh inconclusive, HCMV inh 57, MARV entry inh 1% and SARS PLP yeast -13%.
`COc1ccc(C(CNC(=O)COc2ccc(F)cc2Br)N2CCCC2)cc1` (stereo not given) gave FMDV inh -24%, HCV inh inconclusive, HCMV inh -61*, MARV entry inh 4.5µM* and SARS PLP yeast 2%.
Screening O=C(NCCS(=O)(=O)N1CCN(c2ccccc2F)CC1)c1ccccc1C(F)(F)F returned Lassa entry inh 6%[46.1 µM], FMDV inh -11% and HCMV inh 45.
For CCCCN(CC)CCNC(=O)Cn1cc2c(n1)-c1c(oc(C(=O)N3CCCC3)c1C)CC2 the results were Lassa entry inh 11%[46.1 µM], FMDV inh -8%, HCV inh 4%, HCMV inh -61*! and SARS PLP yeast inconclusive.
`CCN(CC)C1CCN(C(=O)c2cnn(-c3nccc(-c4ccccc4OC)n3)c2-c2ccco2)C1` (stereo not given) gave FMDV inh 6%.
`COc1ccc(Oc2ncc3nc(C)c(=O)n(CCC#N)c3n2)cc1` gave FMDV inh -8%.
CCOc1ccccc1C(=O)Nc1nn[nH]n1 was read as Lassa entry inh inconclusive, FMDV inh -6%, HCV inh 3.2µM*, HCMV inh inconclusive, MARV entry inh 10%[46.1 µM] and SARS PLP yeast -1%.
Screening CC/C(=N/O)C(=O)c1ccc(Br)cc1 returned Lassa entry inh 8.9µM*, FMDV inh 6%, HCV inh 6%, HCMV inh 0, MARV entry inh 1%[46.1 µM] and SARS PLP yeast -25%.
CCOc1cccc2cc(S(=O)(=O)c3ccccc3F)c(=O)oc12 was read as Lassa entry inh 2%[46.1 µM], FMDV inh -10%, HCMV inh 9 and MARV entry inh 2%[46.1 µM].
Screening C/C(Cn1cnc([N+](=O)[O-])n1)=N\NC(=O)c1cccc(F)c1 returned Lassa entry inh 26%, FMDV inh 39%, HCV inh 11µM*, HCMV inh 19, MARV entry inh -10% and SARS PLP yeast -3%.
CCOC(=O)c1c(NC(=O)CS(=O)(=O)c2ccc(C)cc2)sc2c1CCCCC2 was read as Lassa entry inh -5%[46.1 µM], FMDV inh -8% and HCMV inh inconclusive.
Screening COc1ccc(NC(=O)c2ccc3c(SCC(=O)O)c4c(nc3c2)CCCC4)c(OC)c1 returned Lassa entry inh 7%[46.1 µM], FMDV inh -23%, HCV inh 1%, HCMV inh -25, MARV entry inh 22%[46.1 µM] and SARS PLP yeast 1%.
For Cc1ccc(C(=O)NCC(=O)OCC(=O)c2c(N)n(C)c(=O)n(C)c2=O)cc1C the results were Lassa entry inh -2%, FMDV inh 3%, HCV inh 20%, HCMV inh -7, MARV entry inh 16% and SARS PLP yeast 0%.
For CCOc1ccccc1NC(=O)C1CCN(C(=O)Cc2ccccc2)CC1 the results were Lassa entry inh inconclusive, FMDV inh -2%, HCV inh 2.2µM*, HCMV inh -6, MARV entry inh 2%[46.1 µM] and SARS PLP yeast 0%.
For CCC1CN(CCNC(=O)c2cccc(N3CCCC3=O)c2)Cc2cc(OC)ccc2O1 (stereo not given) the results were FMDV inh 20%.
For O=C(CCSc1ccccc1)Nc1ccc(S(=O)(=O)N2CCOCC2)cc1 the results were Lassa entry inh 0%, FMDV inh 0%, HCV inh 7%, HCMV inh 26, MARV entry inh 2%[46.1 µM] and SARS PLP yeast 11%.
`Cc1ccc(NC(=O)CSc2nc3c(cc2C#N)C(=O)CCC3)cc1S(=O)(=O)N(C)C` gave Lassa entry inh 0%, FMDV inh inconclusive, HCV inh inconclusive, HCMV inh -69*, MARV entry inh -29% and SARS PLP yeast -3%.
Screening CCC(=O)N1c2ccccc2CC1C(=O)NCCc1cc(OC)c(OC)c(OC)c1 (stereo not given) returned Lassa entry inh -1%[46.1 µM], FMDV inh 0% and HCMV inh 40.
Screening CCOc1ccc(C(CN2CCOCC2)C(C)=O)cc1OC (stereo not given) returned FMDV inh inconclusive and HCMV inh -6.
Screening Cc1oc(-c2cccc(NC(=O)c3ccccn3)c2)nc1CNC(=O)C#Cc1ccccc1 returned FMDV inh 16%.
`COc1ccc(C(=O)NCc2nc(-c3cccc(NC(=O)c4ccc(C)s4)c3)oc2C)cc1` gave FMDV inh 9%.
COc1ccc(NC(=O)c2cc(Br)ccc2Cl)c(OC)c1 was read as Lassa entry inh -3%, FMDV inh 8%, HCV inh inconclusive, HCMV inh -32, MARV entry inh 15% and SARS PLP yeast 0%.
`COc1ccccc1C(=O)NCC(=O)N/N=C/c1cc(Br)ccc1OCc1ccccc1` gave Lassa entry inh inconclusive, FMDV inh inconclusive, HCV inh 10µM*, HCMV inh inconclusive, MARV entry inh inconclusive and SARS PLP yeast 17%.
Cc1ccc2c(c1)N(C(=O)CCC(=O)NCCCN1CCOCC1)CC(C)O2 (stereo not given) was read as FMDV inh -20%, HCV inh 11%, HCMV inh -65* and SARS PLP yeast 0%.
For Cc1cccc(NC(=O)Cn2nc(C)c3nn(-c4ccc(Cl)cc4)c(C)c3c2=O)c1C the results were Lassa entry inh -6%[46.1 µM], FMDV inh -26% and HCMV inh inconclusive.
